In PubChem BioAssay (NCATS):
Records with an inconclusive call do not appear. Active and inactive are the calls of the source. Unless noted, calls follow the shape of the dose curve; as a rule, active = well fitted curve in the direction sought with a large enough effect; inconclusive = small, poorly fitted or top-dose-only effect, or another doubt; inactive = no such curve, though single readings can be large; an effect the other way counts as inactive or inconclusive.

How the values were obtained:
[1] = Cell Viability - Jurkat (AID 426;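 active = dose-dependent loss of cell ATP signal giving a full or clear fitted curve, ranked by lower potency value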;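 also: potency is read from the fitted curve at half-maximal effect; cells exposed to compound for 40 hours at 37 °C before ATP read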); details: qHTS
In short: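 Cytotoxicity taken as drop in cellular ATP (CellTiter-Glo luminescence, 20 min room temperature) after 40 hr, 37C treatment of 5000 Jurkat Clone E6-1 cells per well; concentration-response fitted with Hill equation for AC50.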

[2] = Cell Viability - HepG2 (AID 433; calls by dose curve;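 also: potency is read from the fitted curve at half-maximal effect; potency for ATP loss meaning cytotoxicity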); details: qHTS
In short: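 In this qHTS format, a 40 h, 37 °C compound incubation of HepG2 cells in complete medium precedes a 20 min CellTiter-Glo step at room temperature. Tamoxifen and doxorubicin serve as positive controls; Hill-equation fits yield AC50.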

[3] = Cell Viability - MRC5 (AID 434; calls by dose curve;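 also: potency is read from the fitted curve at half-maximal effect; cells exposed to compound for 40 hours at 37 °C; potency reflects cytotoxicity seen as loss of intracellular ATP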); details: MRC5 lung fibroblast viability, qHTS
In short: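 Decrease in intracellular ATP, quantified by luciferase light output, reflects compound toxicity toward MRC5 cells exposed for 40 hr in complete culture medium. Concentration-response curves, scaled between DMSO and 100 uM tamoxifen, gave AC50 values.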

[4] = Cell Viability - NIH 3T3 (AID 541); details: NIH 3T3 cell viability, qHTS; activity change, negative = cytotoxicity: at 92.2 µM (top of the series); also: nearly all actives have a fitted effect of over 25% in size; also: potency is read from the fitted curve at half-maximal effect;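 as to activity change, negative = cytotoxicity: plate controls were DMSO alone for no effect and tamoxifen positive control for full effect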
In short: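 Intracellular ATP (CellTiter-Glo luminescence, 20 min at room temperature) measured after 40 hr compound exposure at 37 °C of 1000 NIH 3T3 mouse fibroblasts/well in complete medium; AC50 derived by Hill-equation modelling of qHTS concentration-response curves.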

[5] = Cell Viability - H-4-II-E (AID 543); details: H-4-II-E rat hepatoma viability; series mostly up to 92.2 µM; also: nearly all actives have a fitted effect of over 35% in size; also: potency is read from the fitted curve at half-maximal effect
In short: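 CellTiter-Glo luminescence (intracellular ATP) measured after 40 h compound exposure at 37 °C in H-4-II-E rat hepatoma cells seeded at 1500/well. Values are AC50s fitted with the standard Hill equation.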

[6] = Cellular Toxicity (caspase-3) Jurkat (AID 655); details: Jurkat caspase-3 activation, luminescence; caspase-3 activation: at 92.2 µM (top of the series), DMSO = 0%, tamoxifen = 100%;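 also: cells exposed to compound for 16 h at 37 °C before reading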; also: potency is read from the fitted curve at half-maximal effect
In short: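 qHTS in human Jurkat T-cell leukemia line: 16 hr compound treatment at 37 °C, caspase-3/7 activity measured by Caspase-Glo luminescence. AC50 derived from Hill equation.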

[7] = Cellular Toxicity (caspase-3) SHSY5Y (AID 657); details: SH-SY5Y caspase-3 activation; series mostly up to 91.7 µM
In short: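 Readout: caspase-cleaved peptide-aminoluciferin substrate driving luciferase light in SH-SY5Y neuroblastoma cells after 16 h treatment. Response normalized to DMSO and 10 uM staurosporine controls.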

[8] = Cellular Toxicity (caspase-3) BJ (AID 658); details: BJ fibroblasts, luminescence; Potency: caspase-3 activation; series mostly up to 91.7 µM; also: potency is read from the fitted curve at half-maximal effect
In short: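 Plated BJ cells (1000/well) rested 5 hr, received compound for 16 hr at 37 °C, then Caspase-Glo 3/7 reagent for 1 hr at room temperature before luminescence reading.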

[9] = Cellular Toxicity (caspase-3) MRC-5 (AID 659); details: MRC-5 cells, luminescence, normalized: DMSO 0%, 10 µM staurosporine 100%; series mostly up to 91.7 µM
In short: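 Apoptosis readout in MRC-5 cells: luciferase light generated after caspase 3/7 cleaves a peptide-aminoluciferin substrate, measured post 16 hr compound incubation at 37 °C.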

[10] = Cellular Toxicity (caspase-3) Mesangial (AID 660); details: mesangial cells, normalized: DMSO 0%, 100 µM tamoxifen 100%; at 91.7 µM (top of the series);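 also: combined caspase 3 and 7 activity read by Caspase-Glo luminescence; cells exposed to compound for 16 h before the caspase read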
In short: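 Caspase 3/7 activation measured by Caspase-Glo 3/7 luminescence (20 min, room temperature) following 16 h exposure of mesangial cells (1000/well); AC50 from Hill-equation fit, normalized to DMSO and 100 uM tamoxifen.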

[11] = Cellular Toxicity (caspase-3) SK-N-SH (AID 661); details: SK-N-SH caspase-3 activation, qHTS; caspase-3 activation: at 91.7 µM (top of the series), DMSO as zero, staurosporine as full
In short: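 Caspase 3/7 activation was read by luminogenic substrate cleavage after 16 hour treatment of SK-N-SH cells. Signal was scaled between DMSO and 10 uM staurosporine, and concentration-response data were fitted with the Hill equation for AC50.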

[12] = Cellular Toxicity (caspase-3) Hek293 (AID 664); details: HEK293 caspase-3 activation, DMSO = 0%, 100 µM tamoxifen = 100%; at 92.2 µM (top of the series);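 also: cells exposed to compound for 16 h at 37 °C before readout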
In short: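 Concentration-response qHTS: caspase 3/7 activation measured by luminescent aminoluciferin substrate cleavage after 16 h compound exposure of Hek 293 cells. AC50 from Hill equation, with DMSO as basal and 100 uM tamoxifen as 100%.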

[13] = Cellular Toxicity (caspase-3) NIH 3T3 (AID 666); details: NIH 3T3 caspase-3 activation, apoptosis/toxicity; series mostly up to 92.2 µM;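 also: caspase signal read after 16 h compound exposure; 0% = DMSO basal and 100% = 100 µM tamoxifen stimulation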
In short: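 Caspase-Glo 3/7 luminescence reported caspase activation in 1000 NIH 3T3 cells/well after 16 h compound exposure at 37 C. DMSO set basal and 100 uM tamoxifen set 100% stimulation; concentration-response modeled with the Hill equation for AC50.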

[14] = biological target: Cytochrome P450 3A4 (Homo sapiens) (UniProt P08684); test: qHTS Assay for Inhibitors and Substrates of Cytochrome P450 3A4 (AID 884); details: recombinant CYP3A4, Luciferin-PPXE luminescence; series mostly up to 57.1 µM; also: nearly all actives have a fitted effect of over 50% in size; also: potency is read from the fitted curve at half-maximal effect
In short: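 Luminescent readout of luciferin produced by CYP3A4 (20 nM) dealkylation of Luciferin-PPXE, 25 uM (its KM). NADPH-driven reaction ran 60 min at RT after 10 min compound preincubation; data scaled to 57 uM ketoconazole as 100% inhibition.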

[15] = MultiTox-Fluor Cytotoxicity Assay - LYMP1-001 - Dead Cells (AID 946); details: LYMP1-001 lymphoblastoid cells, dead-cell protease fluorescence; series mostly up to 92.2 µM; also: potency is read from the fitted curve at half-maximal effect
In short: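 Seed 2500 LYMP1-001 cells/well, incubate 5 hr at 37 C; add compound, 16 hr at 37 C; add MultiTox-Fluor reagent, 60 min RT; read dead-cell fluorescence Ex/Em=485/520. Normalize to DMSO and 15 uM tetraoctylammonium bromide.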

[16] = Cell Viability - LYMP1-003 - Assay at 24 hr (AID 963); details: LYMP1-003 lymphoblastoid cell viability; series mostly up to 92.2 µM; also: potency is read from the fitted curve at half-maximal effect
In short: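 Concentration-response qHTS: ATP loss measured by CellTiter-Glo luminescence after 24 h compound exposure at 37 C. Cells were LYMP1-003 human lymphoblastoid, 2500 per well. AC50 derived via standard Hill equation modeling.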

[17] = Cell Viability - LYMP2-003 (AID 965); details: LYMP2-003 lymphoblastoid cell viability; series mostly up to 92.2 µM;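 also: cells exposed to compounds for 24 h before reading; nearly all actives have a fitted effect of over 50% in size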; also: potency is read from the fitted curve at half-maximal effect;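 as to activity change, negative = cytotoxicity: 0% = DMSO only and full effect = 92 µM tetraoctylammonium bromide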
In short: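 qHTS, human lymphoblastoid line, 2500 cells/well, complete medium. 24 h drug, 37 C. ATP-based luminescent readout; Hill-fit AC50.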

[18] = Cell Viability - LYMP2-007 (AID 979); details: LYMP2-007 lymphoblastoid cell viability; series mostly up to 92.2 µM;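 also: cells exposed to compound for 24 h before reading; nearly all actives have a fitted effect of over 60% in size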; also: potency is read from the fitted curve at half-maximal effect;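 as to activity change, negative = cytotoxicity: 0% = DMSO only and the negative end = 92 µM tetraoctylammonium bromide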
In short: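 AC50 values come from Hill-equation fits of luminescent intracellular ATP (CellTiter-Glo, 30 min, room temperature) following 24 h compound exposure at 37 C. Cells: LYMP2-007 lymphoblastoid line, 2500 per well, in complete culture medium.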

[19] = Cell Viability - LYMP1-002 - Assay at 24 hr (AID 993); details: LYMP1-002 lymphoblastoid cells viability; series mostly up to 92.2 µM; also: potency is read from the fitted curve at half-maximal effect; as to activity change, negative = cytotoxicity: % is scaled to controls: 0 for no effect and ±100 for the full control effect
In short: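 qHTS cytotoxicity at 24 h: CellTiter-Glo ATP luminescence in lymphoblastoid line LYMP1-002 incubated with compound at 37 °C. Concentration-response modeled with the Hill equation for AC50; tetraoctylammonium bromide served as positive control.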

[20] = qHTS assay for small molecule agonists of the antioxidant response element (ARE) signaling pathway measured by Nrf2-dependant transcriptional activity - cell viability counter screen (AID 720653; active = well fitted curve in the direction sought with a large enough effect in the repeat runs; an effect the other way counts as inactive or inconclusive; also: potency is read from the fitted curve at half-maximal effect; as to max response: % is scaled to controls: 0 for no effect and ±100 for the full control effect); details: ARE-bla HepG2 viability, CellTiter-Glo ATP luminescence, 16 h; max response: hits give low values
In short: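 ARE-bla HepG2 cells (2,000/well) rested 5 hrs at 37C/5% CO2, then exposed to compounds in DMSO for 16 hrs. Viability was read in the same wells as intracellular ATP by luminescence, 30 min at room temperature after reagent addition.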

Chain of Cytochrome P450 3A4 (Homo sapiens) (P08684 whole entry, looked up): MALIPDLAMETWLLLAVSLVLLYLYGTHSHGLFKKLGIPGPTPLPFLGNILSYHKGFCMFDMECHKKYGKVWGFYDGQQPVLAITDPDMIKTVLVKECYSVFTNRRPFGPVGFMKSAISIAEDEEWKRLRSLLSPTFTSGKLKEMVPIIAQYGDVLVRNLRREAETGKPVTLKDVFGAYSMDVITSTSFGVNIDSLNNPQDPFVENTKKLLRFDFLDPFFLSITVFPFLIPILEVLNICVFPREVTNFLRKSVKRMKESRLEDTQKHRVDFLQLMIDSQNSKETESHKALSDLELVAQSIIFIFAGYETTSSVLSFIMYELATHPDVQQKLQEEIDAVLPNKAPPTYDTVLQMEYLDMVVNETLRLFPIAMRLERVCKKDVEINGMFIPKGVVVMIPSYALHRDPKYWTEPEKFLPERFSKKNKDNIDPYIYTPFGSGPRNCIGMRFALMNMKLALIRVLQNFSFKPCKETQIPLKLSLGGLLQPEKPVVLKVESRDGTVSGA

c1ccc2c(c1)ccc1cc3c(ccc4ccccc43)cc12
inactive: Potency [1] > 92 µM | Potency [2] > 92 µM | Potency [3] > 92 µM | Potency [4] | Potency [5] | Potency [6] | Potency [7] | Potency [8] | outcome [9] | caspase-3 activation [10] 0.415% | caspase-3 activation [11] -0.556% | caspase-3 activation [12] -3.42% | Potency [13] | Potency [14] | Potency [15] | Potency [16] | Potency [17] | Potency [18] | Potency [19] | max response [20] -11.9%

O=[N+]([O-])c1cc([N+](=O)[O-])c2ccc(S(=O)(=O)O)cc2c1O
inactive: Potency [1] > 92 µM | Potency [2] > 92 µM | Potency [3] > 92 µM | Potency [4] | Potency [5] | Potency [6] | Potency [7] | Potency [8] | outcome [9] | caspase-3 activation [10] 1.36% | caspase-3 activation [11] -1.51% | caspase-3 activation [12] 1.41% | Potency [13] | Potency [15] | Potency [16] | Potency [17] | Potency [18] | Potency [19] | max response [20] 17.2%

CCC(C)Nc1ccc(NC(C)CC)cc1 (configuration not stated)
inactive: Potency [6] | Potency [7] | Potency [8] | outcome [9] | caspase-3 activation [10] -4.04% | caspase-3 activation [11] -5.96% | caspase-3 activation [12] -12.1%
active: Potency [1] 3.09 µM | Potency [2] 13.5 µM | Potency [3] 20.7 µM | Potency [4] 5.01 µM | Potency [5] 6.31 µM | Potency [14] 15.8 µM | Potency [16] 12.6 µM | Potency [17] 10 µM | Potency [18] 5.01 µM | Potency [19] 15.8 µM | Potency [20] 22.4 µM

CC(=O)Nc1ccc(C(=O)CCl)cc1
active: Potency [1] 2.44 µM | Potency [2] 40.3 µM | Potency [4] 2 µM | Potency [5] 10 µM | Potency [15] 25.1 µM | Potency [16] 39.8 µM | Potency [17] 6.31 µM | Potency [18] 6.31 µM | Potency [19] 25.1 µM | Potency [20] 39.8 µM
inactive: Potency [6] | Potency [7] | Potency [8] | outcome [9] | caspase-3 activation [10] -4.19% | caspase-3 activation [11] -5.98% | Potency [13] | Potency [14]

C=CC(=O)OCCOCCOC(=O)C=C
inactive: outcome [9] | caspase-3 activation [10] 0.177% | caspase-3 activation [12] 5.92% | Potency [13] | Potency [14] | max response [20] -8.93%
active: Potency [1] 7.5 µM | Potency [4] 3.16 µM | Potency [5] 20 µM | Potency [15] 50.1 µM | Potency [16] 31.6 µM | Potency [17] 12.6 µM | Potency [18] 25.1 µM

CNc1ccc(O)cc1
inactive: Potency [7] | Potency [8] | outcome [9] | caspase-3 activation [10] -3.33% | caspase-3 activation [11] -7.58% | caspase-3 activation [12] -11.1% | max response [20] -24.5%
active: Potency [1] 2.14 µM | Potency [2] 59.6 µM | Potency [4] 25.1 µM | Potency [5] 20 µM | Potency [14] 12.6 µM | Potency [15] 25.1 µM | Potency [16] 25.1 µM | Potency [17] 5.01 µM | Potency [18] 6.31 µM | Potency [19] 15.8 µM

ClC1=C(Cl)C(Cl)(Cl)C(Cl)=C1Cl
active: Potency [1] 1.88 µM | Potency [2] 22.6 µM | activity change, negative = cytotoxicity [4] -125% | Potency [6] 0.316 µM | Potency [8] 3.98 µM | caspase-3 activation [12] 131%
inactive: Potency [3] > 92 µM | Potency [5] | Potency [7] | outcome [9] | caspase-3 activation [10] 0.653% | Potency [13] | Potency [14] | Potency [15] | Potency [16] | Potency [17] | Potency [19]
